From PubChem BioAssay (EPA / NIEHS)
Activity calls are given as the source filed them. The calls were made as follows: active = hit-call score of the fitted dose curve at least 0.9, where 1 is the maximum; inactive = score below 0.9.

Legend:
[1] = ATG_ISRE_CIS: Attagene CIS-FACTORIAL HepG2 Assay for human Interferon Regulatory Factor 1 (IRF1) binding to an Interferon-Stimulated Response Element (ISRE) (AID 2282948); settings: HepG2 ISRE cis-reporter (Attagene), mRNA transcription readout; actives raise or lower the signal
In short: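 Endogenous transcription factor activity read as reporter transcript abundance via RT-PCR and capillary electrophoresis. HepG2 cells transiently transfected, 24 h chemical exposure. Gain or loss fitted against DMSO baseline.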

[2] = ATG_M_32_CIS: Attagene CIS-FACTORIAL HepG2 Assay for M32 Transcription Factor (Internal Marker) (AID 2282949); settings: HepG2 Attagene cis-factorial M32 reporter, mRNA; actives raise or lower the signal;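 also: background control marker of the multiplexed CIS panel rather than a real target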
In short: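 Using DMSO as baseline, bidirectional curve fits were applied to reporter mRNA signals. These came from transiently transfected HepG2 cells exposed for 24 h, with RNA analysed by RT-PCR, FAM primer extension, HpaI digestion and CE.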

[3] = ATG_M_06_CIS: Attagene CIS-FACTORIAL HepG2 Assay for M06 Transcription Factor (Internal Marker) (AID 2282950); settings: HepG2 Attagene CIS-FACTORIAL M06 internal marker reporter; actives raise or lower the signal
In short: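 Steps: transfect HepG2 with multiplexed cis-element reporter constructs; dose chemical 24 h; extract RNA with DNase treatment; reverse-transcribe, PCR-amplify, 6-FAM label, HpaI digest; separate fragments by capillary electrophoresis. Activity fitted both directions versus DMSO.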

[4] = target: Hypoxia-inducible factor 1-alpha (Homo sapiens) (UniProt Q16665); test: ATG_HIF1a_CIS: Attagene CIS-FACTORIAL HepG2 Assay for human Hypoxia Inducible Factor 1 (HIF1A) (AID 2282951); settings: HepG2 Attagene cis-factorial HIF1a reporter transcription; actives raise or lower the signal
Chain of Hypoxia-inducible factor 1-alpha (Homo sapiens) (Q16665 whole entry, looked up): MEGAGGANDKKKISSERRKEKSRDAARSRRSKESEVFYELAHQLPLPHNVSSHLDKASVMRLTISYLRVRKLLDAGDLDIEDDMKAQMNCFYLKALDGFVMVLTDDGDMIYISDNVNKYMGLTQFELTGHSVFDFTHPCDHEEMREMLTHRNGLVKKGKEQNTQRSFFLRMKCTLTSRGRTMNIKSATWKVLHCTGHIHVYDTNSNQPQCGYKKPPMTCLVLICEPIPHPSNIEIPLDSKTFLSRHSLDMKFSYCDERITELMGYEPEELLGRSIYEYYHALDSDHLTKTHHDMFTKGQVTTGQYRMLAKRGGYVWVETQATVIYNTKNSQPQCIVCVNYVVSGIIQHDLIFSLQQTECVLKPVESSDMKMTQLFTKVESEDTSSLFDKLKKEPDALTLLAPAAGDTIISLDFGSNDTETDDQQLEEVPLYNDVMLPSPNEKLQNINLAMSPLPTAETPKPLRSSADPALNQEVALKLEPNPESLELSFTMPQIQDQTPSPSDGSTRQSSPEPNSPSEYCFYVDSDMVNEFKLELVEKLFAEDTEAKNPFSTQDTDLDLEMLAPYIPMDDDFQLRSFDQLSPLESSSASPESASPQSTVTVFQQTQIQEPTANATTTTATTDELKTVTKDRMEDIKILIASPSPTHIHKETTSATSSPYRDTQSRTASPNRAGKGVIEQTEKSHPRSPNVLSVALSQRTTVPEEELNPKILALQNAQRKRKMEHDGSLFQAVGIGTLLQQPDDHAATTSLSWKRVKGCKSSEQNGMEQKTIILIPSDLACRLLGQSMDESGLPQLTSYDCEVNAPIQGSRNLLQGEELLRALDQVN
In short: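 Dosed 24 h, transfected HepG2 cells yielded total RNA whose reporter transcripts were RT-PCR-amplified and sized by capillary electrophoresis using fluorescent labelling; DMSO defined baseline, with gain and loss of signal both fitted.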

[5] = ATG_MRE_CIS: Attagene CIS-FACTORIAL HepG2 Assay for human Metal Responsive Element (MRE) (AID 2282954); settings: HepG2 MRE cis-reporter transcription, Attagene multiplex; actives raise or lower the signal
In short: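 RT-PCR/capillary electrophoresis readout of reporter mRNA, 24 h post-dosing, in HepG2 cells transfected with multiplexed cis-regulated reporter constructs. Gain or loss of signal fitted bidirectionally against DMSO baseline.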

[6] = ATG_PBREM_CIS: Attagene CIS-FACTORIAL HepG2 Assay for human Phenobarbital-responsive Enhancer Module (PBREM) (AID 2282955); settings: HepG2 PBREM cis-reporter, Attagene multiplexed transcription; actives raise or lower the signal
In short: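 Transfected liver-derived HepG2 cells exposed 24 h; PBREM reporter transcript quantified via RT-PCR and capillary electrophoresis, with activity in either direction referenced to DMSO.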

[7] = target: Paired box protein Pax-6 (Homo sapiens) (UniProt P26367); test: ATG_Pax6_CIS: Attagene CIS-FACTORIAL HepG2 Assay for human Paired Box 6 (PAX6) (AID 2282956); settings: HepG2 CIS-FACTORIAL PAX6 reporter transcription, RNA readout; actives raise or lower the signal
Chain of Paired box protein Pax-6 (Homo sapiens) (P26367 whole entry, looked up): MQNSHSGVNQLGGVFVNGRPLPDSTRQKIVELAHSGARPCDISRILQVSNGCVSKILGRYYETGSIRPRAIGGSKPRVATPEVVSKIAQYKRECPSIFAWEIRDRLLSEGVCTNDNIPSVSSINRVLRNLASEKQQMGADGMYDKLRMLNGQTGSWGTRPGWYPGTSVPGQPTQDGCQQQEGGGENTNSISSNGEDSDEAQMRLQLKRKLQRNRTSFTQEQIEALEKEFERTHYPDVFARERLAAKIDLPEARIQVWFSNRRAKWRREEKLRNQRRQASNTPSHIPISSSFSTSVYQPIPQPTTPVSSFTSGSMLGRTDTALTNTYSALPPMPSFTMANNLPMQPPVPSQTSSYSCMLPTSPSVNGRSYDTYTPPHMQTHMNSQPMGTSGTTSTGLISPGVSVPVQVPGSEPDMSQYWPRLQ
In short: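 Read-out is reporter transcript level, measured by RT-PCR with fluorescent primer extension and capillary electrophoresis after 24 h dosing of transfected HepG2 cells. Activity in either direction fitted relative to DMSO control.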

[8] = ATG_PXRE_CIS: Attagene CIS-FACTORIAL HepG2 Assay for human Pregnane X Receptor Element (PXRE) (AID 2282957); settings: HepG2 Attagene CIS-FACTORIAL PXRE reporter, mRNA; actives raise or lower the signal
In short: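 Fluorescent capillary electrophoresis of amplified reporter cDNA gave the signal, collected 24 h after dosing HepG2 cells that held transfected cis-element reporter constructs.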

[9] = ATG_RORE_CIS: Attagene CIS-FACTORIAL HepG2 Assay for human RAR-related Orphan Receptor Element (RORE) (AID 2282959); settings: HepG2 Attagene cis-factorial RORE reporter, mRNA; actives raise or lower the signal
In short: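 Transiently transfected HepG2 reporter cells were treated 24 h. Reporter transcripts were detected by RT-PCR and capillary electrophoresis, with bidirectional fitting against DMSO.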

[10] = ATG_Sox_CIS: Attagene CIS-FACTORIAL HepG2 Assay for human SRY-box transcription factor (SOX) (AID 2282960); settings: HepG2 Attagene cis-factorial SOX reporter, mRNA; actives raise or lower the signal
In short: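 Gain- or loss-of-signal endpoint, fitted bidirectionally with DMSO as negative control. Based on reporter mRNA from transfected HepG2 cells harvested 24 h post-treatment and quantified via RT-PCR and capillary electrophoresis.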

[11] = target: Transcription factor Sp1 (Homo sapiens) (UniProt P08047); test: ATG_Sp1_CIS: Attagene CIS-FACTORIAL HepG2 Assay for human Specificity Protein 1 (Sp1) (AID 2282961); settings: HepG2 Sp1 cis-reporter transcription, actives raise or lower the signal
Chain of Transcription factor Sp1 (Homo sapiens) (P08047 whole entry, looked up, the tested form may be a part): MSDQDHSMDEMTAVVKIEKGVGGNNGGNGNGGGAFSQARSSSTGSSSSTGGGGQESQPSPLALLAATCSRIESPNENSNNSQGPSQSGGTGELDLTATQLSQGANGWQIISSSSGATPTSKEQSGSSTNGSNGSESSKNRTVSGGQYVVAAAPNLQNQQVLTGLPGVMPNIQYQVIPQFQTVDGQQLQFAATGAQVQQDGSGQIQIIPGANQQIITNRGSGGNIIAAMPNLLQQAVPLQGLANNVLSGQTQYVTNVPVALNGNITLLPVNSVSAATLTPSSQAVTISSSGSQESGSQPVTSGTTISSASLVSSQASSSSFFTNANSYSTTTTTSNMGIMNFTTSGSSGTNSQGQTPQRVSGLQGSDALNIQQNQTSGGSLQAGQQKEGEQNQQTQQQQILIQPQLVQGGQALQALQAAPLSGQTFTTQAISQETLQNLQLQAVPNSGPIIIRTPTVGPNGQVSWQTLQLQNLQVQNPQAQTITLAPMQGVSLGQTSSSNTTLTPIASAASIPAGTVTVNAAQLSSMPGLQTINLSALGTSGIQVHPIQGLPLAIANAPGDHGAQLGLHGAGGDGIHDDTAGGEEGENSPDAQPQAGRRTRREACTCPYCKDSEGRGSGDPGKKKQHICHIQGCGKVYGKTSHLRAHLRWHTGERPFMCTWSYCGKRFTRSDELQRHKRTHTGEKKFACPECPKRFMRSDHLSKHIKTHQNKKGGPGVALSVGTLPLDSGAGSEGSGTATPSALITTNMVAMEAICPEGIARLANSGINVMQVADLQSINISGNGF
In short: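 Endpoint reflects endogenous Sp1 transcriptional activity, not an exogenous fusion protein: HepG2 cells with transfected cis-regulated reporters, 24 h dosing, RT-PCR/capillary electrophoresis mRNA read-out, DMSO-normalised bidirectional fit.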

[12] = ATG_SREBP_CIS: Attagene CIS-FACTORIAL HepG2 Assay for human Sterol Regulatory Element Binding (SREBP) (AID 2282962); settings: HepG2 Attagene cis-factorial SREBP reporter, mRNA; actives raise or lower the signal
In short: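 Endogenous SREBP activity read as cis-element-driven reporter transcript in transiently transfected HepG2, 24 h post-dosing; quantified via RT-PCR plus capillary electrophoresis of fluorescent fragments. Gain or loss of signal fitted relative to DMSO baseline.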

[13] = target: Signal transducer and activator of transcription 3 (Homo sapiens) (UniProt P40763); test: ATG_STAT3_CIS: Attagene CIS-FACTORIAL HepG2 Assay for human Signal Transducer and Activator of Transcription 3 (STAT3) (AID 2282963); settings: HepG2, Attagene cis-factorial STAT3 reporter transcription; actives raise or lower the signal
Chain of Signal transducer and activator of transcription 3 (Homo sapiens) (P40763 whole entry, looked up, the tested form may be a part): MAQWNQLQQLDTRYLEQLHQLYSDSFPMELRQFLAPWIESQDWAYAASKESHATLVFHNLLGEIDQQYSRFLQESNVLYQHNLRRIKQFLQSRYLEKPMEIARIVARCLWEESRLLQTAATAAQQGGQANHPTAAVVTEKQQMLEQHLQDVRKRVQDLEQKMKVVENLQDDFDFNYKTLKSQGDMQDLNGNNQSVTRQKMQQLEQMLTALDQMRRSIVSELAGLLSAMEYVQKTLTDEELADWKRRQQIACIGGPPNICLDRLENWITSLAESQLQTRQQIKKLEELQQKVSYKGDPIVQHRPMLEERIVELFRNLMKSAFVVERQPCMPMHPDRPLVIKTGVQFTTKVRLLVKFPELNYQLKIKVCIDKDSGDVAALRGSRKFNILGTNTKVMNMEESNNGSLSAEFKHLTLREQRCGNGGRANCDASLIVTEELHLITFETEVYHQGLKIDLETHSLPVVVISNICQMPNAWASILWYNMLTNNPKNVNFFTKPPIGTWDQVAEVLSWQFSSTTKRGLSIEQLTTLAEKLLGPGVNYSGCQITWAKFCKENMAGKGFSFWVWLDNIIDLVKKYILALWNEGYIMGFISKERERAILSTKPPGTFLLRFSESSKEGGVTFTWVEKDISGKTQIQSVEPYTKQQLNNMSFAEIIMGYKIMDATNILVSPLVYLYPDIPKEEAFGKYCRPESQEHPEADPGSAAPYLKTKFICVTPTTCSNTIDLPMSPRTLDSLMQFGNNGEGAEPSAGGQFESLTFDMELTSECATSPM
In short: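 Readout: fluorescent reporter mRNA fragments resolved by capillary electrophoresis. Setup: HepG2 transfected with MRTUs reporting endogenous transcription-factor activity, dosed 24 h. Gain or loss of signal fitted bidirectionally against DMSO control.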

[14] = ATG_TA_CIS: Attagene CIS-FACTORIAL HepG2 Assay for human TA Basal Promoter (AID 2282964); settings: HepG2 Attagene CIS-factorial TA basal promoter reporter; actives raise or lower the signal
In short: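 Steps: transfect HepG2 with MRTUs; dose 24 h; isolate RNA, DNase-treat, reverse-transcribe; PCR and FAM-label reporter cDNA; digest with HpaI 2h at 37 C; run capillary electrophoresis. Activity fitted both directions against DMSO.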

[15] = ATG_TCF_b_cat_CIS: Attagene CIS-FACTORIAL HepG2 Assay for human T-Cell-Factor with beta-catenin (TCF/b-cat) (AID 2282965); settings: HepG2 TCF/beta-catenin cis-reporter transcription, actives raise or lower the signal
In short: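 HepG2, transient MRTU transfection, cis-element-driven reporters (endogenous TFs). 24 h compound exposure. Readout: reporter mRNA by RT-PCR + 6-FAM primer extension, HpaI digest, capillary electrophoresis. Gain/loss fit vs DMSO baseline.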

[16] = target: Hepatocyte nuclear factor 6 (Homo sapiens) (UniProt Q9UBC0); test: ATG_HNF6_CIS: Attagene CIS-FACTORIAL HepG2 Assay for human Hepatocyte Nuclear Factor 6 (HNF6) (AID 2282952); settings: HepG2 Attagene cis-factorial HNF6 reporter transcription; actives raise or lower the signal
Chain of Hepatocyte nuclear factor 6 (Homo sapiens) (Q9UBC0 whole entry, looked up): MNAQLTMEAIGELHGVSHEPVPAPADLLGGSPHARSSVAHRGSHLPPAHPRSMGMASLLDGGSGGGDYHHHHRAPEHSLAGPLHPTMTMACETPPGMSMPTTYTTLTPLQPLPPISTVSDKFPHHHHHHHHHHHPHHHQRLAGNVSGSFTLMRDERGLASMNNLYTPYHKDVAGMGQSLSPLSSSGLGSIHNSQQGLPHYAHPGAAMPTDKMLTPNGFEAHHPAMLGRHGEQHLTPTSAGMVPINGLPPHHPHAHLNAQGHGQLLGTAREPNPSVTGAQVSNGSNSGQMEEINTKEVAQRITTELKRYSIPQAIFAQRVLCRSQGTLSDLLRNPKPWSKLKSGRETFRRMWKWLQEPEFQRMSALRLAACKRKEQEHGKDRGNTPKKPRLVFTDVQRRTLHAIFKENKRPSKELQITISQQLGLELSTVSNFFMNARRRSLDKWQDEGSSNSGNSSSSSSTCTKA
In short: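 Activity values derive from bidirectional fitting against DMSO of reporter mRNA levels, measured by capillary electrophoresis of labelled RT-PCR products from HepG2 cells exposed 24 h.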

[17] = target: Heat shock factor protein 1 (Homo sapiens) (UniProt Q00613); test: ATG_HSE_CIS: Attagene CIS-FACTORIAL HepG2 Assay for human Heat Shock Transcription Factor 1 (HSE) (AID 2282953); settings: HepG2 HSE cis-reporter, Attagene RNA transcription; actives raise or lower the signal
Chain of Heat shock factor protein 1 (Homo sapiens) (Q00613 whole entry, looked up, the tested form may be a part): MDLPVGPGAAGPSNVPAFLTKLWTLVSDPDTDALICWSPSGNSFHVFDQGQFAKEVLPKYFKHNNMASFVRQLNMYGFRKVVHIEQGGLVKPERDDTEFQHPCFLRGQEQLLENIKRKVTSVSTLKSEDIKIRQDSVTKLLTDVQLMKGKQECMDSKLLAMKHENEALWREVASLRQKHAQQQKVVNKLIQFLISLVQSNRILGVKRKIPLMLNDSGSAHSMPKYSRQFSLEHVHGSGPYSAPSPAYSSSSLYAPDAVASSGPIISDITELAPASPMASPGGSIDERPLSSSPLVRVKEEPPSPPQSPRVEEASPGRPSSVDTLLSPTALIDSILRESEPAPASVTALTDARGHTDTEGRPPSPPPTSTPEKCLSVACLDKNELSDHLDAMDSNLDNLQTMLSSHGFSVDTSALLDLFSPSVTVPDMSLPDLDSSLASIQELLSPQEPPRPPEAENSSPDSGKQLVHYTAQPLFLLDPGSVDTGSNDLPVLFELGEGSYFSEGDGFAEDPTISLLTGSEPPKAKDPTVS
In short: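 Cells were transfected with cis-element-driven reporter constructs, dosed for 24 h, then total RNA was reverse-transcribed and reporter cDNA amplified, FAM-labelled and digested with HpaI. Fragments were resolved by capillary electrophoresis; gain or loss was fitted against DMSO.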

[18] = ATG_PPRE_CIS: Attagene CIS-FACTORIAL HepG2 Assay for human Peroxisome Proliferator-activated Response Element (PPRE) (AID 2282958); settings: HepG2 PPRE cis-element reporter, Attagene transcription factor profiling; actives raise or lower the signal
In short: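 Measured endpoint: PPRE-controlled reporter mRNA, detected by RT-PCR and capillary electrophoresis fluorescence, from transiently transfected HepG2 cells 24 h after dosing. Curves fitted in both directions using DMSO baseline.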

Compound | outcome [1] | outcome [2] | outcome [3] | outcome [4] | outcome [5] | outcome [6] | outcome [7] | outcome [8] | outcome [9] | outcome [10] | outcome [11] | outcome [12] | outcome [13] | outcome [14] | outcome [15] | AC50 [1] | outcome [16] | outcome [17] | AC50 [5] | outcome [18]
O=C1C(N(CO)C(=O)NCO)N(CO)C(=O)N1CO (stereo unspecified) | inactive | inactive | inactive | inactive | inactive | inactive | inactive | inactive | inactive | inactive | inactive | inactive | inactive | inactive | inactive |  |  |  |  | 
CC(CC=O)c1ccccc1 (stereo unspecified) |  | inactive | inactive | inactive |  | inactive | inactive |  |  | inactive | inactive | inactive | inactive | inactive | inactive | 56.1 µM (active) | inactive | inactive | 104 µM (active) | inactive
OC1CCCCCCCCCCC1 | inactive | inactive | inactive | inactive |  | inactive | inactive |  | inactive | inactive | inactive | inactive | inactive | inactive | inactive |  | inactive | inactive | 100 µM (active) | inactive
CCO[Si](CCCN=C=O)(OCC)OCC | inactive | inactive | inactive | inactive | inactive | inactive | inactive |  | inactive |  | inactive | inactive | inactive | inactive | inactive |  | inactive |  |  | inactive
CC(=O)Oc1ccc(C)cc1 |  | inactive | inactive | inactive | inactive |  | inactive | inactive | inactive | inactive | inactive | inactive | inactive | inactive | inactive |  | inactive | inactive |  | inactive
CC1=CC[C@H]2C[C@@H]1C2(C)C | inactive | inactive | inactive | inactive | inactive |  | inactive | inactive | inactive | inactive | inactive | inactive | inactive | inactive | inactive |  | inactive | inactive |  | inactive
